Laboratory results reported in PubChem BioAssay (Tox21).
Results filed as inconclusive are left out. Active and inactive are the calls of the source. Unless noted, calls follow the shape of the full dose curve.

Assays:
[1] = Nuclear factor erythroid 2-related factor 2/antioxidant responsive element (Nrf2/ARE) small molecule agonists: qHTS cell viability counter screen in human keratinocytes (AID 1919968; active = well fitted curve in the direction sought with a large enough effect in the repeat runs; an effect the other way counts as inactive or inconclusive; also: nearly all actives have a fitted effect of over 55% in size)
Method in brief: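 Stably transfected HaCaT (KeratinoSens), 1,500/well. Test agents in DMSO were applied for 23 h, 37 C/5% CO2. CellTiter-Fluor was incubated 1 h before the fluorescence read.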

[2] = Nuclear factor erythroid 2-related factor 2/antioxidant responsive element (Nrf2/ARE) small molecule agonists: luciferase reporter gene qHTS assay in human keratinocytes (AID 1919969); also: nearly all actives have a fitted effect of over 35% in size; also: potency is read from the fitted curve at half-maximal effect
[3] = target: Gonadotropin-releasing hormone receptor (Homo sapiens) (UniProt P30968); experiment: Human gonadotropin-releasing hormone receptor (GnRHR) small molecule agonists, calcium flux assay in GnRHR-HEK293 cells (AID 1920063); also: nearly all actives have a fitted effect of over 35% in size
Chain of Gonadotropin-releasing hormone receptor (Homo sapiens) (P30968 whole entry, looked up): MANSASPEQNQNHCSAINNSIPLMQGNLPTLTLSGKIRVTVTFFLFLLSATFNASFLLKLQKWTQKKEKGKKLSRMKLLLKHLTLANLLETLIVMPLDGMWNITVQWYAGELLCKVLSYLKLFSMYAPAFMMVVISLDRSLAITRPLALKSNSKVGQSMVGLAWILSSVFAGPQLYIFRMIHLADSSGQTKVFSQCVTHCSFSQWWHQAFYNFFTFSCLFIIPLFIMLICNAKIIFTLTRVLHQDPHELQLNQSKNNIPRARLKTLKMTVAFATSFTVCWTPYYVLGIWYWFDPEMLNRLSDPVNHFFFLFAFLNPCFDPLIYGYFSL
Method in brief: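 Stable human GnRHR HEK293 line. 18 h plating, then calcium dye for 1 h at 37 C. Agonist-mode compound addition from DMSO stocks; fluorescence monitored 3 min.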

[4] = target: KiSS-1 receptor (Homo sapiens) (UniProt Q969F8); experiment: Human kisspeptin (KISS1R) small molecule agonists, calcium flux assay in KISS1R-HEK293 cells (AID 1920064; active = well fitted curve in the direction sought with a large enough effect in the repeat runs; an effect the other way counts as inactive or inconclusive)
Chain of KiSS-1 receptor (Homo sapiens) (Q969F8 whole entry, looked up): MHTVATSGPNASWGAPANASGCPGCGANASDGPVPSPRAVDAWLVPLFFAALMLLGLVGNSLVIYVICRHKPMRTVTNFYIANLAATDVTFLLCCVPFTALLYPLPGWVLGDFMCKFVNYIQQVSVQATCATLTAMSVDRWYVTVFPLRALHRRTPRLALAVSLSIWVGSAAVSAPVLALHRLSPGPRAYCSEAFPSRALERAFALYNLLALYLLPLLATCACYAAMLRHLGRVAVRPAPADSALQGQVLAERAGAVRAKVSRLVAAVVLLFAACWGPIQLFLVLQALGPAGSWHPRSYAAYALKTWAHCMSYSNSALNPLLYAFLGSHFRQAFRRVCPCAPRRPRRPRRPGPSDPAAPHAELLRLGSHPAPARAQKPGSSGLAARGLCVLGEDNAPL
Method in brief: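 After overnight (18 h) culture at 37 C/5% CO2, human KISS1R-HEK293 cells received calcium dye for 1 h, then test compound; emission at 540 nm (excitation 480 nm) was tracked for 3 min.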

[5] = G protein-coupled receptor (GPCR) small molecule agonists, calcium flux assay: HEK293 wild type cell line counter screen (AID 1920065)
Method in brief: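 Following 18 h incubation at 37 C/5% CO2, plates got calcium dye for 1 h; compounds, ATP or DMSO were then pinned in and fluorescence followed kinetically (480/540 nm).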

[6] = p53 small molecule agonists, cell-based qHTS assay with human liver microsomes (AID 1963577);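 also: p53 response element beta-lactamase reporter cells with liver microsomes plus NADPH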
Method in brief: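 Steps: plate p53RE-bla cells, incubate 5 h at 37 C; add compound in DMSO; add microsomes (0.5 mg/mL final) and NADPH (0.5 mg/mL final); incubate 16 h at 37 C; add LiveBLAzer, 2 h RT; read fluorescence.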

[7] = p53 small molecule agonists, cell-based qHTS assay with rat liver microsomes (AID 1963578)
Method in brief: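 Metabolic activation is supplied by rat liver microsomes with NADPH (each 0.5 mg/mL final). p53RE-bla cells incubate with compound 16 h at 37 C; reporter activity is measured by LiveBLAzer fluorescence.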

[8] = p53 small molecule agonists, cell-based qHTS assay with human liver microsomes: qHTS cell viability counter screen (AID 1963579); also: nearly all actives have a fitted effect of over 45% in size
Method in brief: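 After the 460/530 nm beta-lactamase read, CellTiter-Glo was added to the same wells and luminescence measured after 30 min at room temperature, giving viability of p53RE-bla cells treated 16 h with compounds plus microsomes and NADPH.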

[9] = p53 small molecule agonists, cell-based qHTS assay (AID 1963582; active = well fitted activation curve with a large enough effect in the signal ratio in the repeat runs, not every such curve was filed as active; the % refers to the signal ratio)
Method in brief: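 Measured: fluorescence from cleaved LiveBLAzer substrate. System: p53RE-bla cells, 16 h compound treatment at 37 C, 2 h substrate step at room temperature.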

[10] = target: 5-hydroxytryptamine receptor 2A (Homo sapiens) (UniProt P28223); experiment: 5-hydroxytryptamine receptor 2A (HTR2A) small molecule antagonists, cell-based qHTS assay (AID 1963586); also: nearly all actives have a fitted effect of over 45% in size
Chain of 5-hydroxytryptamine receptor 2A (Homo sapiens) (P28223 whole entry, looked up): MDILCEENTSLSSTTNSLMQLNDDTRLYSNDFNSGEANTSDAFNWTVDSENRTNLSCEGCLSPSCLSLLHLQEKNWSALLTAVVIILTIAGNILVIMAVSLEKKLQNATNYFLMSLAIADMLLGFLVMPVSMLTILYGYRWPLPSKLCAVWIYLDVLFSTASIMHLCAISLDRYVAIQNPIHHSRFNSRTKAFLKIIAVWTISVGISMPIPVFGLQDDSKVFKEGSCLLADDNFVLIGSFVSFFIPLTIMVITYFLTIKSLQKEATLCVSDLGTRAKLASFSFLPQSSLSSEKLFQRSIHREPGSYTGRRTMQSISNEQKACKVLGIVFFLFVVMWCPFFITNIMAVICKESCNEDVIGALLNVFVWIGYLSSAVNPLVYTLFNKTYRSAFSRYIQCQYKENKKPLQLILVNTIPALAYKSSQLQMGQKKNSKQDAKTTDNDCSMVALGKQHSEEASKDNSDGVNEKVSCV
Method in brief: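 CHO cells stably expressing human HTR2A were plated for 18 h at 37 C, then loaded with calcium dye for 1 h. Compounds were preincubated 5 min at room temperature before DOI (4 nM solution) was added. Kinetic fluorescence was read for 3 min.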

[11] = target: 5-hydroxytryptamine receptor 2A (Homo sapiens) (UniProt P28223); experiment: 5-hydroxytryptamine receptor 2A (HTR2A) small molecule agonists, cell-based qHTS assay (AID 1963587); also: nearly all actives have a fitted effect of over 30% in size
Method in brief: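 HTR2A-CHO cells, plated 18 h at 37 C/5% CO2, dye-loaded 1 h at 37 C; compounds in DMSO added by pin tool (agonist mode). Intracellular calcium flux read as kinetic fluorescence on FDSS over 2 min at 1 s intervals.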

[12] = target: Muscarinic acetylcholine receptor M1 (Homo sapiens) (UniProt P11229); experiment: Cholinergic receptor muscarinic 1 (CHRM1) small molecule antagonists, cell-based qHTS assay (AID 1963588); also: nearly all actives have a fitted effect of over 40% in size
Chain of Muscarinic acetylcholine receptor M1 (Homo sapiens) (P11229 whole entry, looked up): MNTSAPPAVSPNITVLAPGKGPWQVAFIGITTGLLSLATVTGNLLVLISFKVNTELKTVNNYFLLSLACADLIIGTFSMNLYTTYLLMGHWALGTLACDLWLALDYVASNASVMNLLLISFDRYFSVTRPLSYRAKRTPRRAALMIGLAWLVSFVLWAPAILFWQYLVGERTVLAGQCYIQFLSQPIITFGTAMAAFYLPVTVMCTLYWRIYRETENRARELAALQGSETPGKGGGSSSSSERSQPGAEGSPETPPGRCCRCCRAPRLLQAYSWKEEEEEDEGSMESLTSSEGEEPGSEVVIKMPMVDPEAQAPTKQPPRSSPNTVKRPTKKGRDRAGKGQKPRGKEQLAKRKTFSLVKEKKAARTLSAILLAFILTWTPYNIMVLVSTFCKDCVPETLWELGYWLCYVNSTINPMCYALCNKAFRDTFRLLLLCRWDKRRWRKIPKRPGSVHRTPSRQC
Method in brief: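 Compounds were tested at 15 concentrations in three independent runs. Dye-loaded CHRM1-CHO cells were exposed 5 min at room temperature before stimulation by acetylcholine added at 50nM. Intracellular calcium was read kinetically on FDSS for 3 min.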

[13] = target: Muscarinic acetylcholine receptor M1 (Homo sapiens) (UniProt P11229); experiment: Cholinergic receptor muscarinic 1 (CHRM1) small molecule agonists, cell-based qHTS assay (AID 1963589); also: nearly all actives have a fitted effect of over 35% in size
Method in brief: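 Kinetic fluorescence (1 s intervals) of calcium-sensitive dye in human M1 CHO cells after compound addition; cells pre-incubated 18 h at 37 C/5% CO2 and dye-loaded 1 h.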

[14] = cAMP Responsive Elements (CRE) small molecule agonists, cell-based qHTS assay (AID 1963590)
Method in brief: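 Test agents in DMSO were incubated 3 h at 37 C/5% CO2 with CRE-bla HEK 293T cells seeded 18 h earlier; LiveBLAzer B/G FRET substrate was added and read after 2 h at room temperature.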

[15] = cAMP Responsive Elements (CRE) small molecule antagonists, cell-based qHTS assay (AID 1963591; active = well fitted inhibition curve with a large enough effect in the signal ratio in the repeat runs, not every such curve was filed as active; the % refers to the signal ratio)
Method in brief: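 Reporter line CRE-bla HEK 293T in dialyzed-FBS DMEM; cells preincubated 18 h, treated 3 h with compound plus NKH477 (0.25 uM final); LiveBLAzer FRET, 2 h RT.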

[16] = target: Beta-2 adrenergic receptor (Homo sapiens) (UniProt P07550); experiment: Adrenergic beta2 receptor (ADRB2) small molecule antagonists, cell-based qHTS assay (AID 1963592); also: series mostly up to about 92 µM; nearly all actives have a fitted effect of over 50% in size
Chain of Beta-2 adrenergic receptor (Homo sapiens) (P07550 whole entry, looked up): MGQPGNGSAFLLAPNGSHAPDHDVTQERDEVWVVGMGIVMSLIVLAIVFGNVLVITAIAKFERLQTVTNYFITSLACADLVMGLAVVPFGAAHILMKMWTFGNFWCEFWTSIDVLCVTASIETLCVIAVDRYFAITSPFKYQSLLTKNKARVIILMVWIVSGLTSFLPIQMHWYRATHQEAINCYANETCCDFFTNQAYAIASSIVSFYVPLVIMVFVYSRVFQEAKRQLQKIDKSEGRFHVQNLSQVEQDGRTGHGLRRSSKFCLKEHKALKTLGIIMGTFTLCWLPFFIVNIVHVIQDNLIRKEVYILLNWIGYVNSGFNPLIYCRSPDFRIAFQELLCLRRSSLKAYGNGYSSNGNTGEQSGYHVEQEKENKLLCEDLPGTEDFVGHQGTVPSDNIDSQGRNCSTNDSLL
Method in brief: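 Assay format: CHO-ADRB2 cells, 18-20hr seeding at 37C/5% CO2, then compound plus 1nM isoproterenol agonist mix for 0.5hr RT. Homogeneous time-resolved fluorescence cAMP detection after 1hr, expressed as 665/615 nm ratio.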

[17] = target: D(2) dopamine receptor (Homo sapiens) (UniProt P14416); experiment: Dopamine D2 receptor (DRD2) small molecule agonists, cell-based qHTS assay (AID 1963594); also: nearly all actives have a fitted effect of over 35% in size
Chain of D(2) dopamine receptor (Homo sapiens) (P14416 whole entry, looked up): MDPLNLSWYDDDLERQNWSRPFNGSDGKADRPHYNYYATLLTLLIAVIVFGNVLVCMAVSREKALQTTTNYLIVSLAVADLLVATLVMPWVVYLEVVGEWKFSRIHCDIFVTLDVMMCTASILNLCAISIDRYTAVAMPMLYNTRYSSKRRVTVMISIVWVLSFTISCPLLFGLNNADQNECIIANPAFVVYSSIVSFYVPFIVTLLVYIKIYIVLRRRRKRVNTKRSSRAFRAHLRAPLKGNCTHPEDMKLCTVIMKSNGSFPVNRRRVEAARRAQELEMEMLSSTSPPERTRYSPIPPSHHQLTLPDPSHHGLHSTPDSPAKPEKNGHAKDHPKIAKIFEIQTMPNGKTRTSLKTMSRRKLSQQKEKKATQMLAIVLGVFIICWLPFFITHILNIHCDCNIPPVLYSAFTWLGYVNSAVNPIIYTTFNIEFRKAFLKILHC
Method in brief: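 HEK293 cells stably expressing DRD2 were cultured 24 h at 37 C, then given Ro20-1724 (0.1 mM final) and compounds for 10 min at room temperature. NKH477 (200nM) was then added for 30 min. cAMP was read by HTRF.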

[18] = target: D(2) dopamine receptor (Homo sapiens) (UniProt P14416); experiment: Dopamine D2 receptor (DRD2) small molecule antagonists, cell-based qHTS assay (AID 1963595; active = well fitted inhibition curve with a large enough effect in the signal ratio in the repeat runs, with a control signal flat; the % refers to the signal ratio)
Method in brief: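 HEK293 cells stably expressing DRD2 were preincubated with 0.1 mM Ro20-1724, then with compound for 10 min at room temperature. Cells were stimulated with 200 nM NKH477 plus 12 nM quinpirole for 30 min, and cAMP was read by HTRF.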

[19] = p53 small molecule agonists, cell-based qHTS assay with rat liver microsomes: qHTS cell viability counter screen (AID 1963580); also: nearly all actives have a fitted effect of over 45% in size
Method in brief: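 Luminescent ATP readout (CellTiter-Glo, 30 min at room temperature) reports viability of p53RE-bla HCT-116 cells after 16 h at 37 C with test compounds under metabolic activation by rat liver microsomes and NADPH at 0.5 mg/mL final each.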

[20] = target: Beta-2 adrenergic receptor (Homo sapiens) (UniProt P07550); experiment: Adrenergic beta2 receptor (ADRB2) small molecule agonists, cell-based qHTS assay (AID 1963593);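 also: CHO cells stably overexpressing human ADRB2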
Method in brief: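 CHO cells stably over-expressing ADRB2 were plated overnight at 37C, then dosed with compounds plus a stimulation mix containing 100uM IBMX and 25uM Ro-20-1724 for 0.5hr at room temperature. cAMP was measured by HTRF competition, 1hr.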

Measured: Potency

C/C=C/CO
not listed: [19] | [20]
inactive: all other assays above

N#CC1(O)CCCCC1
active: [2] 61.6 µM
not listed: [10] | [17]
inactive: all other assays above

N=C(N)c1ccccc1
not listed: [19] | [20]
inactive: all other assays above

CCOC(/C=C(\C)CCC=C(C)C)OCC
not listed: [9] | [12]
inactive: all other assays above

Nc1c(Br)cc([N+](=O)[O-])cc1Br
not listed: [9] | [10] | [18]
inactive: all other assays above

CC(C)S
not listed: [9] | [13] | [15] | [20]
inactive: all other assays above

COC(=O)CC(C(C)=O)C(=O)OC (stereo not drawn)
not listed: [8] | [17]
inactive: all other assays above
